Results: ChEMBL document CHEMBL1157539, “Thousands of chemical starting points for antimalarial lead identification” (Nature, 2010)

How the values were obtained:
Assay type in all cases: functional
Plasmodium falciparum [1] = experiment: GSK_TCMDC: Inhibition of Plasmodium falciparum 3D7 in whole red blood cells, using parasite LDH activity as an index of growth. Test compounds present at 2uM
Plasmodium falciparum [2] = experiment: GSK_TCMDC: Inhibition of Plasmodium falciparum Dd2 in whole red blood cells, using parasite LDH activity as an index of growth. Test compounds present at 2uM
HepG2 = experiment: GSK_TCMDC: Percent inhibition of human HepG2 cell line. Test compounds present at 10uM.

C[C@@H](NC(=O)c1nn(-c2ccc(Cl)cc2)c(=O)c2ccccc12)C(C)(C)C
Inhibition (Plasmodium falciparum [1]): 95%
Inhibition (Plasmodium falciparum [2]): 20%
Inhibition (HepG2): 7%

Cc1cccc2nc(-c3ccc(-c4cccc(CNCCNC(=O)c5ccnn5C)c4)s3)[nH]c12.O=C(O)C(F)(F)F
Inhibition (Plasmodium falciparum [1]): 100%
Inhibition (Plasmodium falciparum [2]): 87%
Inhibition (HepG2): 17%

Nc1nccc(-c2ccc3c(/C=C/c4ccccc4)cnc(N)c3c2)n1
Inhibition (Plasmodium falciparum [1]): 100%
Inhibition (Plasmodium falciparum [2]): 100%
Inhibition (HepG2): 32%

Cc1cc(N[C@@H](Cc2ccccc2)C(=O)Nc2ccccc2)nc(Nc2ccccc2)n1.O=C(O)C(F)(F)F
Inhibition (Plasmodium falciparum [1]): 100%
Inhibition (Plasmodium falciparum [2]): 69%
Inhibition (HepG2): 8%

COc1ccc2ccccc2c1CCCCN1CCN(CC(c2ccc(F)cc2)N2CCN(C(C)C)CC2)CC1.Cl (stereo not drawn)
Inhibition (Plasmodium falciparum [1]): 100%
Inhibition (Plasmodium falciparum [2]): 83%
Inhibition (HepG2): 92%

CO/C(=C\C=C/c1cc2cc(Cl)c(Cl)cc2[nH]1)C(=O)NC1CC(C)(C)N(C)C(C)(C)C1
Inhibition (Plasmodium falciparum [1]): 93%
Inhibition (Plasmodium falciparum [2]): 34%
Inhibition (HepG2): 65%

Cc1ccc(Oc2ccccc2NC(=O)CCc2nc3ccccc3c(=O)[nH]2)cc1
Inhibition (Plasmodium falciparum [1]): 100%
Inhibition (Plasmodium falciparum [2]): 99%
Inhibition (HepG2): 3%

CNCc1cccc(-c2ccc3ccnc(N)c3c2)c1
Inhibition (Plasmodium falciparum [1]): 100%
Inhibition (Plasmodium falciparum [2]): 98%
Inhibition (HepG2): 20%

COc1ccc(-c2ccc(NC(=O)c3ccc(F)cc3)cc2)cc1CNC(C)C.O=C(O)C(F)(F)F
Inhibition (Plasmodium falciparum [1]): 97%
Inhibition (Plasmodium falciparum [2]): 28%
Inhibition (HepG2): 24%

Cc1cccc2nc(-c3ccc(-c4ccc(CN5CCN(c6cnccn6)CC5)cc4)s3)[nH]c12.O=C(O)C(F)(F)F
Inhibition (Plasmodium falciparum [1]): 94%
Inhibition (Plasmodium falciparum [2]): 42%
Inhibition (HepG2): 11%

OC(c1nnc(S)n1-c1ccccc1)C(O)c1nnc(S)n1-c1ccccc1 (stereo not drawn)
Inhibition (Plasmodium falciparum [1]): 92%
Inhibition (Plasmodium falciparum [2]): 89%
Inhibition (HepG2): 18%

CN1CCc2cc(NS(=O)(=O)c3ccc(-c4ccc(Cl)s4)cc3)c(N3CCCCC3)cc2CC1.Cl
Inhibition (Plasmodium falciparum [1]): 98%
Inhibition (Plasmodium falciparum [2]): 29%
Inhibition (HepG2): 14%

CC(=O)Nc1ccc2[nH]cc(C3CCN(CC4CCC(NC(=O)/C=C/c5ccc(Cl)c(Cl)c5)CC4)CC3)c2n1 (stereo not drawn)
Inhibition (Plasmodium falciparum [1]): 100%
Inhibition (Plasmodium falciparum [2]): 79%
Inhibition (HepG2): 17%

COc1ccc(N2CCN(CCCN3CCN(C(=O)c4ccc(/C=C/c5ccc(Cl)c(Cl)c5)cc4)CC3)CC2)c(OC)c1.O=C(O)/C=C/C(=O)O
Inhibition (Plasmodium falciparum [1]): 93%
Inhibition (Plasmodium falciparum [2]): 52%
Inhibition (HepG2): 47%

CC(=O)c1cc(N2CCOCC2)ccc1N
Inhibition (Plasmodium falciparum [1]): 91%
Inhibition (Plasmodium falciparum [2]): 43%
Inhibition (HepG2): 7%

Cc1cc(F)ccc1Nc1nc(N(C)c2ccccc2)c2cccc(OCCO)c2n1
Inhibition (Plasmodium falciparum [1]): 95%
Inhibition (Plasmodium falciparum [2]): 94%
Inhibition (HepG2): 34%

Cc1[nH]c(C)c(-c2ccc(CCc3ccc(C(F)(F)F)cc3)nc2)c(=O)c1Cl
Inhibition (Plasmodium falciparum [1]): 97%
Inhibition (Plasmodium falciparum [2]): 97%
Inhibition (HepG2): 24%

CN1CCN(c2ccc(Nc3nccc(-c4cnn5ncccc45)n3)cc2Cl)CC1
Inhibition (Plasmodium falciparum [1]): 95%
Inhibition (Plasmodium falciparum [2]): 92%
Inhibition (HepG2): 65%

CC(C)Sc1nncc(-c2cnnc(SC(C)C)n2)n1
Inhibition (Plasmodium falciparum [1]): 100%
Inhibition (Plasmodium falciparum [2]): 100%
Inhibition (HepG2): 0%

O=C(NCC1CCN(Cc2cccc(C(F)(F)F)c2)C1)c1cc(-c2cccc(C(F)(F)F)c2)cs1.O=C(O)C(F)(F)F (stereo not drawn)
Inhibition (Plasmodium falciparum [1]): 100%
Inhibition (Plasmodium falciparum [2]): 74%
Inhibition (HepG2): 35%

Br.CC1(C)NC(N)=NC(=N)N1OCCCNC(=O)c1ccc([N+](=O)[O-])cc1
Inhibition (Plasmodium falciparum [1]): 92%
Inhibition (Plasmodium falciparum [2]): 97%
Inhibition (HepG2): 57%

COc1ccc2nccc([C@@H](O)CN3CCC(NCc4cn5cc(F)ccc5n4)CC3)c2c1.O=C(O)C(=O)O
Inhibition (Plasmodium falciparum [1]): 96%
Inhibition (Plasmodium falciparum [2]): 5%
Inhibition (HepG2): 19%

COc1ccc(Nc2nc(N/N=C/c3ccc(O)cc3)nc(Nc3ccc([N+](=O)[O-])cc3)n2)cc1
Inhibition (Plasmodium falciparum [1]): 93%
Inhibition (Plasmodium falciparum [2]): 16%
Inhibition (HepG2): 0%

Cl.Nc1c2ccccc2nc2cc([N+](=O)[O-])ccc12
Inhibition (Plasmodium falciparum [1]): 98%
Inhibition (Plasmodium falciparum [2]): 26%
Inhibition (HepG2): 92%

COc1cccc(-c2cnc(N)c(-c3nc4ccc(C(F)(F)F)cc4[nH]3)c2)c1.Cl
Inhibition (Plasmodium falciparum [1]): 99%
Inhibition (Plasmodium falciparum [2]): 30%
Inhibition (HepG2): 5%

O=C(Nc1nc2cc(S(=O)(=O)NCCc3cccc(F)c3)ccc2n1CCCn1ccnc1)c1ccc(Cl)cc1.O=C(O)C(F)(F)F
Inhibition (Plasmodium falciparum [1]): 90%
Inhibition (Plasmodium falciparum [2]): 8%
Inhibition (HepG2): 0%

O=C(CCC1CCCC1)N(Cc1ccc(-c2ccc(CNCCc3ccccn3)cc2)cc1)CC1CCCCN1.O=C(O)C(F)(F)F (stereo not drawn)
Inhibition (Plasmodium falciparum [1]): 95%
Inhibition (Plasmodium falciparum [2]): 69%
Inhibition (HepG2): 32%

Cc1cccc2nc(-c3ccc(-c4cccc(CN5CCCC(N)C5)c4)s3)[nH]c12.O=C(O)C(F)(F)F (stereo not drawn)
Inhibition (Plasmodium falciparum [1]): 100%
Inhibition (Plasmodium falciparum [2]): 94%
Inhibition (HepG2): 17%

C=C(C)Cn1cc(C2CCN(CCN3CCC(CNC(=O)c4ccc(-c5ccc(C#N)cc5)cc4)CC3)CC2)c2ccccc21
Inhibition (Plasmodium falciparum [1]): 99%
Inhibition (Plasmodium falciparum [2]): 94%
Inhibition (HepG2): 64%

O=C(N[C@@H](CC1CCCCC1)C(=O)NCc1cccc2ccccc12)c1ccc(O)c(-c2ccc(Cl)c(Cl)c2)c1
Inhibition (Plasmodium falciparum [1]): 97%
Inhibition (Plasmodium falciparum [2]): 99%
Inhibition (HepG2): 0%

O=C(CCCCCNC(=O)c1ccc(O)c(-c2ccc(Cl)c(Cl)c2)c1)NCc1cccc2ccccc12
Inhibition (Plasmodium falciparum [1]): 99%
Inhibition (Plasmodium falciparum [2]): 15%
Inhibition (HepG2): 2%

Cc1cc(N2CCOCC2)nc(Nc2ccc(NC(=O)c3cccc4ccccc34)cc2)n1
Inhibition (Plasmodium falciparum [1]): 95%
Inhibition (Plasmodium falciparum [2]): 11%
Inhibition (HepG2): 44%

CCOc1ccc(C=CC(=O)Nc2ccc3nc(N4CCOCC4)cc(C)c3c2)cc1OC
Inhibition (Plasmodium falciparum [1]): 92%
Inhibition (Plasmodium falciparum [2]): 23%
Inhibition (HepG2): 14%

CCN(CC)CCNC(=O)c1ccc(NC(=O)c2cc(-c3ccncc3)nc3ccccc23)cc1
Inhibition (Plasmodium falciparum [1]): 97%
Inhibition (Plasmodium falciparum [2]): 2%
Inhibition (HepG2): 1%

CC1CCN(c2nc(C(=O)NCCc3ccc(Cl)c(Cl)c3)c(C(C)C)s2)CC1.O=C(O)C(F)(F)F
Inhibition (Plasmodium falciparum [1]): 88%
Inhibition (Plasmodium falciparum [2]): 38%
Inhibition (HepG2): 0%

CCc1c(CCNC/C=C/C=C/CNCCc2ccc(OC)c(OC)c2CC)ccc(OC)c1OC.Cl
Inhibition (Plasmodium falciparum [1]): 100%
Inhibition (Plasmodium falciparum [2]): 99%
Inhibition (HepG2): 75%

CCCCN(CCCC)CCNC(=O)c1cccc(NC(=O)N2CCc3cc(SC)c(C(F)(F)F)cc32)c1
Inhibition (Plasmodium falciparum [1]): 96%
Inhibition (Plasmodium falciparum [2]): 32%
Inhibition (HepG2): 15%

COc1cccc(CN2CCCC(COC(c3ccc(F)cc3)c3ccc(F)cc3)C2)c1O (stereo not drawn)
Inhibition (Plasmodium falciparum [1]): 98%
Inhibition (Plasmodium falciparum [2]): 100%
Inhibition (HepG2): 24%

Cc1c(F)cc(C(=O)NC2CC2)cc1-c1ccc2c(cnn2S(=O)(=O)c2ccc(Cl)s2)c1
Inhibition (Plasmodium falciparum [1]): 81%
Inhibition (Plasmodium falciparum [2]): 50%
Inhibition (HepG2): 24%

CC(C)(C)OC(=O)N1CCC(C2CCN(C(=O)OC(C)(C)C)CC2)CC1
Inhibition (Plasmodium falciparum [1]): 86%
Inhibition (Plasmodium falciparum [2]): 28%
Inhibition (HepG2): 0%

COc1ccc(C=NNc2nc(O)cc(-c3ccccc3)n2)cc1OC
Inhibition (Plasmodium falciparum [1]): 92%
Inhibition (Plasmodium falciparum [2]): 93%
Inhibition (HepG2): 22%

CN(CCCCNC(=O)/C=C/c1ccccc1)C1CC2(CCN(C(=O)OC(C)(C)C)CC2)c2ccccc21 (stereo not drawn)
Inhibition (Plasmodium falciparum [1]): 87%
Inhibition (Plasmodium falciparum [2]): 51%
Inhibition (HepG2): 11%

O=C(Nc1cccc(CN2CCCN(Cc3ccc(O)cc3)CC2)c1)c1cc2ccccc2s1.O=C(O)C(F)(F)F
Inhibition (Plasmodium falciparum [1]): 100%
Inhibition (Plasmodium falciparum [2]): 90%
Inhibition (HepG2): 27%

Cc1ccccc1C1CCN(C2CCC(NC(=O)/C=C/c3ccc(F)cc3)CC2)CC1 (stereo not drawn)
Inhibition (Plasmodium falciparum [1]): 87%
Inhibition (Plasmodium falciparum [2]): 30%
Inhibition (HepG2): 61%

O=C(O)C(F)(F)F.Oc1ccc(CN2Cc3ccccc3OC3(CCN(Cc4c[nH]c5cnccc45)CC3)C2)cc1
Inhibition (Plasmodium falciparum [1]): 100%
Inhibition (Plasmodium falciparum [2]): 3%
Inhibition (HepG2): 17%

Cc1cccc(Cl)c1S(=O)(=O)N1CCCCC(c2ccc(C(F)(F)F)cc2)=N1
Inhibition (Plasmodium falciparum [1]): 100%
Inhibition (Plasmodium falciparum [2]): 100%
Inhibition (HepG2): 5%

CSc1ccc(C=CC(=O)NC(=O)c2ccccc2O)cc1
Inhibition (Plasmodium falciparum [1]): 97%
Inhibition (Plasmodium falciparum [2]): 96%
Inhibition (HepG2): 2%

COc1ccc(-c2nc(NC(=O)CS(=O)(=O)c3ccc(C)cc3)sc2C)cc1
Inhibition (Plasmodium falciparum [1]): 100%
Inhibition (Plasmodium falciparum [2]): 94%
Inhibition (HepG2): 56%

O=S(=O)(Nc1ccc(CCN2CCC(N3CCCCC3)CC2)cc1)c1ccccc1C(F)(F)F
Inhibition (Plasmodium falciparum [1]): 95%
Inhibition (Plasmodium falciparum [2]): 8%
Inhibition (HepG2): 9%

COc1cccc([C@@H](CC(=O)Nc2cc(C(F)(F)F)ccc2OC)Nc2ccc(C#N)c3ccccc23)c1
Inhibition (Plasmodium falciparum [1]): 96%
Inhibition (Plasmodium falciparum [2]): 53%
Inhibition (HepG2): 19%

COc1ccc(Cl)c(CC2c3cc(O)c(Cl)cc3CCN2C)c1.Cl (stereo not drawn)
Inhibition (Plasmodium falciparum [1]): 98%
Inhibition (Plasmodium falciparum [2]): 72%
Inhibition (HepG2): 9%

COc1ccccc1CCNc1nc(C)cc(NCCC(=O)Nc2ccccc2)n1.O=C(O)C(F)(F)F
Inhibition (Plasmodium falciparum [1]): 100%
Inhibition (Plasmodium falciparum [2]): 24%
Inhibition (HepG2): 7%

Cc1cc(-c2ccc3c(c2)CC[C@@H](N[C@@H](C)c2ccccc2)C3)cnc1N.Cl
Inhibition (Plasmodium falciparum [1]): 98%
Inhibition (Plasmodium falciparum [2]): 7%
Inhibition (HepG2): 3%

Cc1cccc2nc(-c3ccc(-c4cccc(CNCC5CCCO5)c4)cc3)[nH]c12.O=C(O)C(F)(F)F (stereo not drawn)
Inhibition (Plasmodium falciparum [1]): 100%
Inhibition (Plasmodium falciparum [2]): 50%
Inhibition (HepG2): 18%

O=C(n1c(-c2cc3ccccc3n2C(=O)C(F)(F)F)cc2ccccc21)C(F)(F)F
Inhibition (Plasmodium falciparum [1]): 94%
Inhibition (Plasmodium falciparum [2]): 80%
Inhibition (HepG2): 30%

CN(c1ccc(F)cc1)S(=O)(=O)c1ccc(Cl)c(C(=O)Nc2cccc(C#N)c2)c1
Inhibition (Plasmodium falciparum [1]): 95%
Inhibition (Plasmodium falciparum [2]): 58%
Inhibition (HepG2): 5%

CCNC(=O)Nc1ccc(-c2ccc(-c3nc4cccc(C)c4[nH]3)s2)cc1
Inhibition (Plasmodium falciparum [1]): 96%
Inhibition (Plasmodium falciparum [2]): 13%
Inhibition (HepG2): 18%

CCN(CC)/C(=N\C(=N)NCCCCCCNC(=N)/N=C(\Nc1ccc(Cl)cc1)N(CC)CC)Nc1ccc(Cl)cc1
Inhibition (Plasmodium falciparum [1]): 97%
Inhibition (Plasmodium falciparum [2]): 96%
Inhibition (HepG2): 1%

O=C(/C=C/c1ccc(Cl)c(Cl)c1)NCCCCCCN1CCCN(C(=O)Nc2cccc(C(F)(F)F)c2)CC1
Inhibition (Plasmodium falciparum [1]): 95%
Inhibition (Plasmodium falciparum [2]): 0%
Inhibition (HepG2): 25%

COc1ccccc1NC(=O)Nc1cccc(-c2cccc(-c3nc4cc(C(F)(F)F)ccc4[nH]3)c2)c1
Inhibition (Plasmodium falciparum [1]): 100%
Inhibition (Plasmodium falciparum [2]): 97%
Inhibition (HepG2): 21%

Cc1cccc2nc(-c3ccc(-c4ccc(CNCc5ccccc5)cc4)cc3)[nH]c12.O=C(O)C(F)(F)F
Inhibition (Plasmodium falciparum [1]): 99%
Inhibition (Plasmodium falciparum [2]): 90%
Inhibition (HepG2): 5%
